Measurements from PubChem BioAssay (NCI).
Where “and” joins values, the source holds several entries; their conditions need not be identical. Equal entries are not always repeated. The panel holds about 79,000 compounds, 15% with a hit somewhere; the sample as a whole holds those more often. The source holds several records for some structures; these can differ, active in one and inactive in another. Calls of active or inactive are those of the source. Rule as the data show it: active = growth inhibition above about 70%; inactive = the rest.

Tests used:
[1] = NCI Yeast Anticancer Drug Screen. Data for the wt1 strain (AID 149);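 also: 0% = growth of vehicle-treated wt1 cultures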; conditions: S. cerevisiae wt1 strain (SPY 50644) growth inhibition, stronger effect = higher value
In short: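 Vehicle-normalised growth inhibition; strain wt1; compound exposure.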

[2] = NCI Yeast Anticancer Drug Screen. Data for the rad50EPP+ strain (AID 151);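 also: 0% = growth of vehicle-treated control cultures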; conditions: S. cerevisiae rad50 mutant strain, stronger effect = higher value
In short: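 Yeast strain carrying rad50 alteration (rad50EPP+) exposed to compounds; growth inhibition measured relative to vehicle-treated controls.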

[3] = NCI Yeast Anticancer Drug Screen. Data for the mgt1 strain (AID 153); conditions: S. cerevisiae mgt1 mutant growth inhibition, stronger effect = higher value
In short: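 Yeast mgt1 strain (DNA repair/cell-cycle alteration panel) exposed to compounds; growth inhibition measured relative to vehicle-treated controls.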

[4] = NCI Yeast Anticancer Drug Screen. Data for the rad50 strain (AID 155);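 also: 0% = growth of vehicle-only cultures of the same strain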; conditions: S. cerevisiae rad50 strain growth inhibition, stronger effect = higher value
In short: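 A DNA repair-deficient yeast mutant serves as the test organism; compound-induced growth inhibition is calculated against vehicle-treated cells.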

[5] = NCI Yeast Anticancer Drug Screen. Data for the mec2-1 strain (AID 157); conditions: S. cerevisiae mec2-1 strain, stronger effect = higher value
In short: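 mec2-1 yeast strain, carrying an alteration in DNA damage repair or cell cycle control, was exposed to compounds; growth inhibition was measured relative to vehicle-treated controls.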

[6] = NCI Yeast Anticancer Drug Screen. Data for the rad14 strain (AID 159);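 also: 0% = growth of vehicle-treated control cultures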; conditions: S. cerevisiae rad14 strain growth inhibition, stronger effect = higher value
In short: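 Vehicle-treated cultures served as the baseline for growth inhibition of a DNA repair-mutant yeast strain exposed to each compound.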

[7] = NCI Yeast Anticancer Drug Screen. Data for the sgs1 mgt1 strain (AID 161);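 also: 0% = growth of cultures given vehicle only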; conditions: S. cerevisiae sgs1 mgt1 strain, stronger effect = higher value
In short: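 Percent growth inhibition was derived by comparing compound-exposed mutant yeast with vehicle-exposed cultures. The strain carries alterations in DNA damage repair.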

[8] = NCI Yeast Anticancer Drug Screen. Data for the cln2 rad14 strain (AID 165);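 also: 0% = growth equal to vehicle treated cultures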; conditions: S. cerevisiae cln2 rad14 strain, stronger effect = higher value
In short: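 Yeast carrying cln2 and rad14 alterations (cell cycle control and DNA damage repair) were exposed to compounds. Growth inhibition was measured against vehicle-treated controls.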

[9] = NCI Yeast Anticancer Drug Screen. Data for the bub3 strain (AID 167); conditions: S. cerevisiae bub3 mutant strain, stronger effect = higher value
In short: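 Inhibition values come from growth of compound-treated mutant yeast normalised to vehicle-treated controls.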

[10] = NCI Yeast Anticancer Drug Screen. Data for the wt2 strain (AID 169);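 also: 0% = growth of vehicle-treated yeast cultures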; conditions: S. cerevisiae wt2 strain growth inhibition, stronger effect = higher value
In short: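 Yeast cells were exposed to test compounds, and growth inhibition was measured relative to vehicle-treated controls.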

[11] = NCI Yeast Anticancer Drug Screen. Data for the mlh1 strain (AID 171);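 also: 0% = growth of vehicle-treated control cultures of the same strain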; conditions: S. cerevisiae mlh1 strain growth inhibition, stronger effect = higher value
In short: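 Yeast carrying a defined genetic alteration in DNA damage repair or cell cycle control were exposed to test compounds. Growth inhibition was measured relative to vehicle-treated controls.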

[12] = NCI Yeast Anticancer Drug Screen. Data for the sgs1 strain (AID 173);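 also: 0% = growth of vehicle-only control cultures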; conditions: S. cerevisiae sgs1 mutant, stronger effect = higher value
In short: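 Yeast mutant strains carrying defined defects in DNA damage repair or cell cycle control were exposed to test compounds. Growth inhibition was scored against vehicle-treated controls.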

[13] = NCI Yeast Anticancer Drug Screen. Data for the mlh1 rad18 strain (AID 175); conditions: S. cerevisiae mlh1 rad18 strain growth inhibition, stronger effect = higher value
In short: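 Growth inhibition of the yeast strain was measured after compound exposure and expressed relative to vehicle-treated controls. The strain carries defined defects in DNA damage repair.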

[14] = NCI Yeast Anticancer Drug Screen. Data for the rad18 strain (AID 177); conditions: S. cerevisiae rad18 mutant growth inhibition, stronger effect = higher value
In short: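 Yeast carrying a defined DNA damage repair alteration were exposed to compounds. Growth inhibition was expressed relative to vehicle-treated controls.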

[15] = NCI Yeast Anticancer Drug Screen. Data for the CLN2oe strain (AID 163);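 also: 0% = growth of vehicle-only control cultures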; conditions: S. cerevisiae CLN2oe strain, stronger effect = higher value
In short: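 Yeast cells carrying a defined cell-cycle control alteration were exposed to test compounds. Growth inhibition was scored against vehicle-treated control cultures.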

[16] = at 5.0 µM (retest, dose inferred, filed as 0.5)
[17] = at 50.0 µM (retest, dose inferred, filed as 5.0)

Measured: growth inhibition

O=C(O)NCC1CCCCC1 (tested in a mixture with another compound)
inactive: [1]; at 1.2 µM -1% | [1]; at 3.7 µM -4% | [1]; at 11.0 µM -4% | [1]; at 33.0 µM -5% | [1]; at 100.0 µM -4% | [2]; at 1.2 µM 0% | [2]; at 3.7 µM -4% | [2]; at 11.0 µM -3% | [2]; at 33.0 µM 7% | [2]; at 100.0 µM 4% | [3]; at 1.2 µM -2% | [3]; at 3.7 µM -4% | [3]; at 11.0 µM -4% | [3]; at 33.0 µM -4% | [3]; at 100.0 µM 16% | [4]; at 1.2 µM 2% | [4]; at 3.7 µM -3% | [4]; [16] 1% | [4]; at 11.0 µM -6% | [4]; at 33.0 µM 7% | [4]; [17] 38% | [4]; at 50.0 µM -12.8% | [5]; at 1.2 µM -3% | [5]; at 3.7 µM -1% | [5]; [16] -15% | [5]; at 11.0 µM -4% | [5]; at 33.0 µM -5% | [5]; [17] 19% | [5]; at 50.0 µM 8.35% | [5]; at 100.0 µM 22% | [6]; at 1.2 µM 0% | [6]; at 3.7 µM -6% | [6]; at 11.0 µM -5% | [6]; at 33.0 µM -1% | [6]; at 100.0 µM 61% | [7]; [16] -2% | [7]; [17] 39% | [7]; at 50.0 µM -35.7% | [8]; [16] -4% | [8]; [17] 11% | [8]; at 50.0 µM 33% | [9]; at 1.2 µM -4% | [9]; at 3.7 µM -4% | [9]; [16] -5% | [9]; at 11.0 µM -7% | [9]; at 33.0 µM -2% | [9]; [17] 10% | [9]; at 50.0 µM 0.5% | [9]; at 100.0 µM 58% | [10]; at 1.2 µM -2% | [10]; at 3.7 µM 2% | [10]; at 11.0 µM -5% | [10]; at 33.0 µM -4% | [10]; at 100.0 µM 37% | [11]; at 1.2 µM -2% | [11]; at 3.7 µM -6% | [11]; at 11.0 µM -7% | [11]; at 33.0 µM -3% | [11]; at 100.0 µM 32% | [12]; at 1.2 µM -4% | [12]; at 3.7 µM 6% | [12]; at 11.0 µM -23% | [12]; at 33.0 µM -5% | [13]; [16] 0% | [13]; [17] 34% | [13]; at 50.0 µM 6.1% | [14]; at 1.2 µM 0% | [14]; at 3.7 µM -1% | [14]; at 11.0 µM -5% | [14]; at 33.0 µM 2% | [14]; at 100.0 µM 45%
active: [4]; at 100.0 µM 83% | [12]; at 100.0 µM 75%

CCCCCCCCCCCCCCCCCN
32.8% (inactive) and 90.2% (active): [9]; at 50.0 µM
3.15% (inactive) and 90.2% (active): [4]; at 50.0 µM
47.4% (inactive) and 92.5% (active): [7]; at 50.0 µM
23.5% (inactive) and 89.9% (active): [13]; at 50.0 µM
active: [1]; at 33.0 µM 90% | [1]; at 100.0 µM 94% | [2]; at 11.0 µM 82% | [2]; at 33.0 µM 97% | [2]; at 100.0 µM 96% | [3]; at 11.0 µM 86% | [3]; at 33.0 µM 97% | [3]; at 100.0 µM 96% | [4]; at 11.0 µM 85% | [4]; at 33.0 µM 97% | [4]; [17] 96% | [4]; at 100.0 µM 94% | [5]; at 11.0 µM 91% | [5]; at 33.0 µM 98% | [5]; [17] 97% | [5]; at 100.0 µM 93% | [15]; at 11.0 µM 94% | [15]; at 33.0 µM 98% | [15]; at 100.0 µM 95% | [8]; [17] 90% | [9]; at 11.0 µM 90% | [9]; at 33.0 µM 98% | [9]; [17] 97% | [9]; at 100.0 µM 95% | [10]; at 33.0 µM 90% | [10]; at 100.0 µM 96% | [11]; at 11.0 µM 90% | [11]; at 33.0 µM 97% | [11]; at 100.0 µM 94% | [13]; [17] 96% | [14]; at 100.0 µM 93%
inactive: [1]; at 1.2 µM -23% | [1]; at 3.7 µM -25% | [1]; at 11.0 µM -5% | [2]; at 1.2 µM -14% | [2]; at 3.7 µM 11% | [3]; at 1.2 µM -29% | [3]; at 3.7 µM -24% | [4]; at 1.2 µM -27% | [4]; at 3.7 µM -17% | [4]; [16] 26% | [5]; at 1.2 µM -37% | [5]; at 3.7 µM -28% | [5]; [16] 51% | [7]; [16] 7% | [7]; [17] 50% | [15]; at 1.2 µM -22% | [15]; at 3.7 µM 11% | [8]; [16] 16% | [8]; at 50.0 µM 6.8% and 37% | [9]; at 1.2 µM -10% | [9]; at 3.7 µM -4% | [9]; [16] 54% | [10]; at 1.2 µM -15% | [10]; at 3.7 µM -12% | [10]; at 11.0 µM 49% | [11]; at 1.2 µM -31% | [11]; at 3.7 µM 0% | [13]; [16] 41% | [14]; at 1.2 µM -38% | [14]; at 3.7 µM -18% | [14]; at 11.0 µM 61% | [14]; at 33.0 µM 15%
-6.55% (inactive) and 92% (active): [5]; at 50.0 µM
